According to PubChem BioAssay AID504334 (NMMLSC, 2011):
Where “and” joins values, the source holds several entries; their conditions need not be identical. Equal entries are not always repeated. Values without a mark were called inactive.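 Rule for the calls: active = response relative to DMSO over 150%; inconclusive = yeast strain with under 70 recorded events; inactive = the rest.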

Test: AGP1-GFP expression modulators, hit retest, confirmation, cell-based, flow cytometry, S. cerevisiae, cherry pick set 3 (AID 504334);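 note: median GFP fluorescence per well by flow cytometry over the all cells gate; ratio of sample to mean DMSO control signal so DMSO = 100% not 0%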
Conditions: S. cerevisiae AGP1-GFP strain, 3 h, at 10 µM, active compounds read high

Row | SMILES | percent response vs DMSO
1 | Cc1ccc2c(Cl)cc(Cl)c(O)c2n1 | 109%
2 | O=C(Nc1ccccc1)O/N=C1/CCCc2occc21 | 94.4%
3 | CCC(C)Nc1nc(N)c([N+](=O)[O-])c(Nc2ccccc2OC)n1 (centres undefined) | 104%
4 | Nn1cnc2c(c1=O)C1(CCCCC1)Cc1ccccc1-2 | 94.1%
5 | COCCNc1nc(N)c([N+](=O)[O-])c(Nc2ccc(F)cc2)n1 | 101%
6 | CC1=CN2C(=N)/C(=C/c3ccco3)C(=O)N=C2S1 | 97.1%
7 | COc1ccc(-c2cc(C(F)(F)F)nc(S(C)(=O)=O)n2)cc1OC | 106% and 113%
8 | O=C(N/N=C/c1ccccc1O)c1cccc2ccccc12 | 99.8%
9 | CC(=O)NC(C)c1cc(Cl)c2cccnc2c1O (centres undefined) | 102%
10 | Cn1c(NCCCO)nc2c(c1=O)C1(CCCCC1)Cc1ccccc1-2 | 104%
11 | CC(=O)Nn1cnc2c(c1=O)C1(CCCC1)Cc1ccccc1-2 | 99.1%
12 | CC(=O)NCCOc1cccc2cccnc12 | 101%
13 | OCc1ccnc2c(O)cccc12 | 100%
14 | COc1cccc2c(=O)c(C(=O)O)c[nH]c12 | 94.1%
15 | CC1=CN2C(=N)/C(=C/c3ccc(C)o3)C(=O)N=C2S1 | 98.1%
16 | COc1cccc(N/C=C/C(=O)c2ccc(Cl)cc2)c1 | 93.8%
17 | Nc1ncnc(Nc2cc(Cl)cc(Cl)c2)c1[N+](=O)[O-] | 98.8%
18 | Nc1nc(NCCOCCO)nc(Nc2cccc(F)c2)c1[N+](=O)[O-] | 98.1%
19 | Cc1ccc(-c2cc(C(F)F)nc(S(C)(=O)=O)n2)cc1 | 110%
20 | O=C(Nc1cccc(Cl)c1)ON=C1c2ccccc2-c2ccccc21 | 99.1%

Row | SMILES | percent response vs DMSO
21 | Cn1c(NCCO)nc2c(c1=O)C1(CCCCC1)Cc1ccccc1-2 | 104%
22 | COC(=O)COc1c(Cl)cc(Cl)c2ccc(C)nc12 | 105%
23 | Brc1ccc2ncnc(NCc3ccccc3)c2c1 | 94.8%
24 | Oc1c(Br)cc(Br)c2cccnc12 | 109%
25 | COc1ccc(OC)c2c(=O)cc(C(=O)O)[nH]c12 | 102%
26 | CC(=O)C(CC(=O)N1CCCC1)C(=O)Nc1ccc(Cl)cc1 (centres undefined) | 100%
27 | Cc1ccc(Nc2nc(N)[nH]c(=O)c2N=O)cc1 | 101%
28 | CCN(CC)c1ncnc2ccc(Br)cc12 | 97.8%
29 | O=C(Nc1ccccc1Cl)ON=C1c2ccccc2-c2ccccc21 | 99.1%
30 | CCCCC(=O)NCCc1cc2c(OC)ccc(OC)c2[nH]c1=O | 98.8%
31 | C/C(=N\NC(=O)c1cccc2ccccc12)c1cccnc1 | 99.4%
32 | COc1cc(=O)n(C)c2c(O)cccc12 | 98.1%
33 | CC(C)Nc1ncnc2ccc(Br)cc12 | 99.4%
34 | O=C(Nc1cccc2ccccc12)ON=C1CCCCC1 | 99.8%
35 | Cc1ccc(NC(=O)O/N=C2\CCCCC2c2ccc([N+](=O)[O-])cc2[N+](=O)[O-])cc1 (centres undefined) | 100%
36 | COc1ccc(NC(=O)ON=C2c3ccccc3-c3ccccc32)cc1 | 98.1%
37 | CN(C)CCCNc1cc(O)c2ncccc2c1 | 105%
38 | Cc1cc(C)c2ccc(C(=O)O)nc2c1O | 97.4%
39 | C=CCNc1nc(N)c([N+](=O)[O-])c(Nc2ccccc2OC)n1 | 95.4%
